Shown are actives, neighbours in structure and some others; about 3.3% of the full set was active somewhere.
LDHA block – LDHA (human) enzyme inhibition. P00338. 480,000 tested, 0.15% active. purified LDHA, NADH/diaphorase-resazurin fluorescence; stronger effect = lower value. activity change, % (values are at about 110 or 230 µM). AID 1347041; in the data active = activity change below about -30%; inconclusive = mostly about -25% to -30%;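 note: plate controls were DMSO wells for no effect and wells without enzyme for full effect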
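Human LDH5 at 2 nM final in Tris HCl pH 7.4 with 0.06 mM NADH and 0.2 mM pyruvate, reacted 5 minutes at room temperature. Remaining NADH coupled via diaphorase/resazurin; resorufin fluorescence read at 0 and 20 minutes, normalized to enzyme-free and DMSO wells.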
PI5P4Ka inh – PI5P4K alpha (human) kinase inhibition; P48426; PI5P4Kalpha enzyme, ADP-Glo luminescence, 60 min; stronger effect = lower value; max response, %; 330,000 tested, 1.2% active; active = max response of -50% or lower; inconclusive = between -30% and -50%; inactive = -30% or higher; note: value at the top dose of about 77 µM; % is set by controls: 0 for no effect and ±100 for the full control effect
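qHTS, 1536-well: enzyme/substrate mix, compound by pin tool, 5 microM ATP final; RT 60 min; ADP-Glo reagents 1 (45 min) then 2 (30 min); luminescence.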
D3 ag – D3 dopamine receptor (human) agonism | P35462 | D3R DiscoveRx beta-arrestin cells, luminescence, 90 min | max activation, % | 410,000 tested, 0.58% active | AID 652048; in the data active = max activation above about 30%; note: 0% is about no effect
Target sequence (P35462 whole entry, looked up): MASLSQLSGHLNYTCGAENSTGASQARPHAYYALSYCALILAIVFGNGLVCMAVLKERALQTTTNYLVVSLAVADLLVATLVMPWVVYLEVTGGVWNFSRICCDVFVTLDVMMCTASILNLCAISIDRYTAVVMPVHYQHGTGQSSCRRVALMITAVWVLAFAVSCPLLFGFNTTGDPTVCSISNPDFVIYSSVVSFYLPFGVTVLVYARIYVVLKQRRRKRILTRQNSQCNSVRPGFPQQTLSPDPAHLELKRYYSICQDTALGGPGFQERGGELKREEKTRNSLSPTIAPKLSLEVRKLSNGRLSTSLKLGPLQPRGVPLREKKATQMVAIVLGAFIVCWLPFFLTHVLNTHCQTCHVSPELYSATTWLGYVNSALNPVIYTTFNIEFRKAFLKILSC
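Agonist-mode cell screen: cells plated at 1500/well and incubated overnight at 37 °C, then exposed to library compounds for 90 min at 37 °C. Detection reagent was added for 30–60 min at room temperature, and luminescence was read.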
D3 antag – blocks the human D3 dopamine receptor; D3R cells, DiscoveRx beta-arrestin luminescence, antagonist mode; stronger effect = lower value; P35462; 360,000 tested, 2.5% active; max response, negative = inhibition, %; in the data active = max response below about -50%; inconclusive = no clear call, values can overlap the other calls; note: % is set by controls: 0 for no effect and ±100 for the full control effect
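Cells plated overnight at 1500 cells/well, then exposed to library compounds with dopamine controls for 90 minutes at 37 degrees C. DiscoveRx reagent added for 30–60 minutes at room temperature; luminescence read, quantitative HTS format.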
PI4K2A block – PI4K2A (human) kinase inhibition | Q9BTU6 | purified PI4K2A, ADP-Glo luminescence, 1 h; stronger effect = lower value | activity change, negative = inhibition, % at 76.9 µM | 420,000 tested, 0.13% active | AID 1346378; in the data active = activity change below about -50%; inconclusive = mostly about -30% to -49%;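 note: -100% = wells without enzyme as full effect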
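In this quantitative HTS, ADP production by PI4K2A was quantified luminescently after 1 h at ambient temperature; 100 microM adenosine served as plate-quality control.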
The depositor's hits bear a star.

`CC(=O)C1=C(O)C(=O)N(Cc2cccnc2)C1c1ccc(Cl)cc1` (stereo not given) gave LDHA block 2, D3 ag 35*, D3 antag -50* and PI4K2A block -1.
For O=C(CCl)NC(C(=O)O)(c1ccccc1)c1ccccc1 the results were LDHA block 12.
CN(CCCNC(=O)c1nc2ccccc2c(=O)[nH]1)C(=O)c1cccnc1 was read as LDHA block 7.
For Cc1ccc(/C=N/NC(=O)c2ccc(-c3ccccc3)cc2)c(C)c1 the results were LDHA block 13.
For COCCNC(=O)Cn1cc(/C=N/NC(=O)c2ccc(Oc3ccc(O)cc3)cc2)c2ccccc21 the results were LDHA block -4, PI5P4Ka inh -107*, D3 ag -6, D3 antag 3 and PI4K2A block -6.
For COc1c(Cl)cc(/C=C(/C#N)c2cccc(F)c2)cc1Cl the results were LDHA block 2.
Screening Cc1ccc(C)c(OCC(O)Cn2cnc3c2c(=O)n(C)c(=O)n3C)c1 (stereo not given) returned LDHA block -7.
Screening COc1cccc2cc(-c3csc(Nc4cccc(C(F)(F)F)c4)n3)c(=O)oc12 returned LDHA block 0.
`COc1ccc(C(NC(=O)c2csc(-c3ccco3)n2)c2nccn2C)cc1` (stereo not given) gave LDHA block -18.
Cc1cccc(NC(=O)CN2C(=O)S/C(=C\c3ccc(O)c([N+](=O)[O-])c3)C2=O)c1 was read as LDHA block -3, PI5P4Ka inh inconclusive, D3 ag -3, D3 antag -27 and PI4K2A block 4.
O=C(Nc1nc2n(n1)C(c1ccc(Cl)cc1)CC(c1ccc(Cl)cc1)N2)c1ccco1 (stereo not given) was read as LDHA block 1, PI5P4Ka inh -3, D3 ag -12, D3 antag -53* and PI4K2A block -3.
For CCOC(=O)N1C(=O)[C@@](c2ccc(Cl)cc2)(C(C)C)N1C(=O)OCC the results were LDHA block -1, PI5P4Ka inh -7, D3 ag -25, D3 antag -51* and PI4K2A block 6.
Screening Cc1ccc(CN2CCN(Cc3c[nH]c4ccccc34)CC2)cc1 returned LDHA block 7.
Screening Cc1ccccc1-n1ccnc1SCC(=O)c1ccccc1 returned LDHA block 2.
Cc1c(C(=O)NCc2ccc(C(F)(F)F)cc2)sc(=O)n1Cc1cccc(F)c1 was read as LDHA block 0, PI5P4Ka inh 20, D3 ag -1, D3 antag -25 and PI4K2A block 2.
`CCCCNC(=O)c1onc(CSc2ccccc2)c1C(=O)NCCCC` gave LDHA block 0, PI5P4Ka inh 1, D3 ag 42*, D3 antag 0 and PI4K2A block -2.
For CCCCc1c(-c2ccccc2OC)ncn1Cc1cccc(-c2ccccc2)c1 the results were LDHA block 6, PI5P4Ka inh inconclusive, D3 ag -21, D3 antag -108* and PI4K2A block -9.
For O=C(Nc1nnc(S(=O)(=O)N2CCOCC2)s1)c1ccc(F)cc1 the results were LDHA block -5, PI5P4Ka inh 1, D3 ag 4, D3 antag -3 and PI4K2A block 0.
COc1ccccc1C(c1c(O)nc(SC)[nH]c1=O)c1c(O)nc(SC)[nH]c1=O was read as LDHA block -4, PI5P4Ka inh -51*, D3 ag 9, D3 antag 6 and PI4K2A block 4.
For O=C(NC1CCN(Cc2ccccc2)CC1)c1ccccc1OCc1ccccc1Cl the results were LDHA block -3, PI5P4Ka inh 2, D3 ag -22, D3 antag -105* and PI4K2A block 3.
CCC(C)NCCOCCOc1ccc(Cl)c(C)c1C (stereo not given) was read as LDHA block -16, PI5P4Ka inh 9, D3 ag -13, D3 antag -64* and PI4K2A block 0.
For COc1cc2cc3c(N)c(C(=O)Nc4sc(C)c(C)c4C#N)sc3nc2cc1OC the results were LDHA block -10, D3 ag -22, D3 antag inconclusive and PI4K2A block -50*.
For COc1ccc(-c2cn3c(n2)sc2cc(C(=O)Nc4cccc(SC)c4)ccc23)cc1 the results were LDHA block -11, D3 ag 77* and PI4K2A block -3.
O=C(Cc1cccc2ccccc12)Oc1ccc(Cl)c2ccccc12 was read as LDHA block 21.
`CN(CCOCCOc1ccc(F)cc1)Cc1ccccc1` gave LDHA block -18, PI5P4Ka inh -1, D3 ag -20, D3 antag -89* and PI4K2A block -5.
Screening O=C(CCc1ccccc1)Nc1ccc(Cc2ccncc2)cc1 returned LDHA block 4.
CCN(CC)CCn1c(NCc2ccc3c(c2)OCO3)nc2ccccc21 was read as LDHA block -1, PI5P4Ka inh -7, D3 ag -14, D3 antag -12 and PI4K2A block -7.
O=[N+]([O-])c1cc(S(=O)(=O)C(F)(F)F)ccc1N1CCN(c2ccccc2)CC1 was read as LDHA block -1, PI5P4Ka inh 20, D3 ag -20, D3 antag -54* and PI4K2A block 5.
For CCc1nc2ccc(C(=O)Nc3cc(-c4ccccc4)ccc3OC)cn2c1N(C=O)CCC(C)C the results were LDHA block -4, PI5P4Ka inh 8, D3 ag 69*, D3 antag 6 and PI4K2A block 2.
c1ccc(SCCOCCN2CCOCC2)cc1 was read as LDHA block -4, PI5P4Ka inh 5, D3 ag -20, D3 antag -7 and PI4K2A block -1.
For COc1cc(OC)cc(C(=O)NCCc2csc(-c3ccccn3)n2)c1 the results were LDHA block 11.
Cn1ccc2c(-c3ccccc3F)cc3c(c21)C1CCC3C1 (stereo not given) was read as LDHA block -8, PI5P4Ka inh 20, D3 ag -5, D3 antag -54* and PI4K2A block 2.
For CC(C)=CCN1CCN(Cc2ccccc2)CC1 the results were LDHA block -3.
For Cc1cccc(N2CCN(C(=O)C3CCCN(S(=O)(=O)c4c(C)noc4C)C3)CC2)c1C (stereo not given) the results were LDHA block -1, PI5P4Ka inh -3, D3 ag 67*, D3 antag -6 and PI4K2A block 9.
Cc1cc(SCc2ccc([N+](=O)[O-])cc2)nc(=O)[nH]1 was read as LDHA block 0, PI5P4Ka inh -59*, D3 ag 1, D3 antag 18 and PI4K2A block -3.
`Cc1ccc(Cl)cc1NC(=O)Nc1ccc2c(c1)oc(=O)n2C` gave LDHA block -2.
